IL-1B inflam inh: inflammasome signaling inhibition, IL-1 beta readout; THP-1 LPS/ATP IL-1B secretion, AlphaLISA, 16 h; active compounds read low; activity change, % at 57.5 µM; actives 4.7% (n = 360,000); AID 743279; in the data active = activity change below about -50%; inconclusive = mostly about -30% to -49%; also: % is scaled to controls: 0 for no effect and ±100 for the full control effect
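THP-1 cells pretreated 1 hr with compounds (up to 57.5 uM final), then stimulated with LPS (250 ng/mL final) plus ATP (1.25 mM final); secreted IL-1B measured by AlphaLISA after 16 hr, decreased signal indicating inhibition.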
TGFb inhibitor: inhibitors of TGF-b signaling. actives 1.2% (n = 410,000). HepG2 CAGA-GFP TGF-b/SMAD3 reporter, GFP fluorescence, 18 h; TGF-beta stimulated, 500 pg/mL final. Potency, µM (highest dose often 46.1 µM), for inactives: top-dose activity, negative = inhibition, actives largely listed as inhibitors. AID 588855; also: potency is read from the fitted curve at half-maximal effect; % is scaled to controls: 0 for no effect and ±100 for the full control effect; nearly all actives have a fitted effect of over 65% in size
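Inhibition of TGF-beta-driven CAGA-GFP reporter expression in HEPG2 cells is measured by cellular GFP fluorescence after 18 h stimulation with 500 pg/mL recombinant TGF-beta in 1% FBS medium at 37 degrees C.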
HepG2 tox: kills HepG2 cells in TGF-b inhibitor counter-screen; actives 0.76% (n = 410,000); Potency, µM (doses to about 46.1 µM), inactives show at the top dose activity change, negative = cytotoxicity, most hits filed as cytotoxic; HepG2 CAGA-GFP viability, ATP luminescence, 18 h; also: potency is read from the fitted curve at half-maximal effect
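CellTiter-Glo luminescence gave cytotoxicity after 18 hours at 37 degrees C. The cells were HepG2 CAGA-GFP in 1% FBS DMEM, stimulated with 500 pg/mL TGF-beta after compound addition. %Activity was normalised to no-cell wells (complete cell-killing) and DMSO (no toxicity), and curves were fitted and classified.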
ATXN2 expr inh: reduces ATXN2 reporter expression in HEK-293 cells; HEK-293 ATXN2-luciferase reporter, luminescence, 24 h; Potency, µM (series often up to 57 µM), for inactives: at the top dose activity change, negative = inhibition, hits mostly inhibitors; actives 0.72% (n = 360,000); also: potency is read from the fitted curve at half-maximal effect; % is scaled to controls: 0 for no effect and ±100 for the full control effect; nearly all actives have a fitted effect of over 55% in size
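ATXN2-luciferase reporter cells (luciferase flanked by upstream and downstream ATXN2 gene portions) were treated 24 h at 37 °C with compounds at up to 57 uM. SteadyGlo luminescence gave expression; GF-AFC fluorescence gave viability.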
S2 tox: viability counter-screen for ATXN expression inhibitors | S2 cells (HEK-293 line with an ATXN2-luciferase reporter) viability, CellTiter-Fluor protease fluorescence, 24 h | Potency, µM (series often up to 56.7 µM), actives largely listed as cytotoxic | actives 0.49% (n = 400,000) | AID 651635; also: potency is read from the fitted curve at half-maximal effect; nearly all actives have a fitted effect of over 40% in size
* hit, by the source's call; i = inactive; ? = inconclusive; nt = not tested or not shown. Rows were chosen to be rich in hits. Some 5.7% of all compounds tested hit in one or more screens of this group. Unless noted, calls follow the shape of the dose curve; as a rule, active = well fitted curve in the direction sought with a large enough effect; inconclusive = small, poorly fitted or top-dose-only effect, or another doubt; inactive = no such curve, though single readings can be large; an effect the other way counts as inactive or inconclusive.

SMILES	IL-1B inflam inh	TGFb inhibitor	HepG2 tox	ATXN2 expr inh	S2 tox
O=C(Cn1c(=O)n(Cc2ccco2)c(=O)c2ccccc21)Nc1ccc(Cl)cc1Cl	nt	-9%	1%	-4%	i
O=C(O)/C=C/C(=O)Nc1ccccc1SC(F)(F)C(F)(F)C(F)(F)F	-104*	4%	-56%	-33%	?
Cc1ccc(-c2cn(-c3ccccc3)c3[n+]2CCCS3)cc1	-63*	?	-7%	?	i
O=C(NC(c1ccc(Cl)cc1)c1ccsc1)C1CCN(Cc2cccc(C(F)(F)F)c2)CC1 (stereo not drawn)	-70*	0%	-38%	-15%	i
CCCOc1ccc(C2c3c(-c4ccccc4O)n[nH]c3C(=O)N2Cc2ccncc2)cc1OCC (stereo not drawn)	nt	16%	3%	-9%	?
Cc1ccc(-n2nnnc2SCC(=O)NC2CCCc3ccccc32)c(C)c1 (stereo not drawn)	-73*	?	-31%	?	?
CS(=O)(=O)c1nc(S(=O)(=O)c2ccc(Cl)cc2)c(N2CCCCCC2)s1	8	-17%	-16%	-11%	i
Cc1ccc(S(=O)(=O)N2CCOCC2)cc1NC(=O)CNC(C)c1ccccc1 (stereo not drawn)	1	-2%	5%	0%	i
CCc1ccc(CNC(=O)CCCn2ccc3cc(S(=O)(=O)N4CCCC4)ccc32)cc1	nt	?	-30%	?	13µM*
CCOc1ccc(/C=C/C(=O)Nc2ccc(C(N)=O)cc2)cc1OC	-2	-1%	-8%	14%	i
Clc1ccc2nc(N3CCNCC3)nc(-c3ccccc3)c2c1	-95*	?	13µM*	?	i
Cc1ccc(-n2cc(CNCC3CC(=O)N(C4CC4)C3)c(-c3cccc(C)c3)n2)cc1 (stereo not drawn)	-64*	?	-107%	nt	?
CCOC(=O)c1scc(-c2ccc(C)cc2)c1S(=O)(=O)N1CCN(c2ccccc2)CC1	nt	-26%	-8%	-21%	i
Cc1cc2cc(CN(CC3CCCO3)C(=S)Nc3ccccc3)c(=O)[nH]c2cc1C (stereo not drawn)	-15	?	-17%	-29%	?
O=C(NNC(=S)Nc1cccc(C(F)(F)F)c1)c1ccccc1Cl	?	14µM*	-84%	?	i
CN(CC(=O)Nc1ccc(F)cc1)C(=O)COc1ccccc1Cc1ccccc1	-69*	?	14%	-17%	i
CC(=NNC(=S)N1CC2CCC(CC2)C1)c1cccc(C)n1	-110*	?	-48%	-29%	?
COc1cc(C(=O)NC2CCN(C)CC2)ccc1Nc1ncc2c(n1)N(C1CCCCC1)CCC(=O)N2C	4	?	13µM*	0%	?
NC(=O)c1cccnc1Oc1ccc(Cl)cc1	-2	23%	-6%	-6%	i
Cc1cnc(SCC2CCCO2)nc1C1CCCN(C(=O)C2=NNC(=O)CC2)C1 (stereo not drawn)	nt	nt	nt	nt	i
O=[N+]([O-])c1cc(C(F)(F)F)cc([N+](=O)[O-])c1Sc1n[nH]c(C(F)(F)F)n1	-94*	-19%	-54%	-12%	?
COCc1ccc(C(=O)N2CCOc3ccc(CN4CCN(c5ccc(F)cc5)CC4)cc3C2)o1	nt	nt	nt	nt	i
CC(C)Sc1ncc(Cl)c(C(=O)Nc2ccc(S(=O)(=O)N3CCCCC3C)cc2)n1 (stereo not drawn)	nt	-10%	-5%	-4%	i
CCN(CC)S(=O)(=O)c1ccc(C(=O)/C=C/c2ccc(-c3ccc([N+](=O)[O-])cc3)o2)cc1	0	-28%	-28%	nt	i
Nc1c(C(=O)O)sc2nc(-c3ccccc3)cc(-c3ccc(Cl)cc3)c12	-5	-28%	-25%	-22%	i
SMILES	IL-1B inflam inh	TGFb inhibitor	HepG2 tox	ATXN2 expr inh	S2 tox
CC(=O)c1sc(NC(=O)c2cccc(N3C(=O)CCC3=O)c2)nc1-c1ccccc1	-4	15%	4%	-9%	i
Cc1ccccc1C1(CC(=O)N2CCCCC2c2cccnc2)CC(=O)N(C2CCCC2)C1=O (stereo not drawn)	nt	nt	nt	nt	i
Cc1ccc(C(CC(=O)NCC2(c3ccccc3)CCCC2)c2ccccc2)c(O)c1 (stereo not drawn)	nt	?	-69%	?	?
CN(C)CCCNc1c2ccccc2nc2ccccc12	-103*	?	9%	?	?
CN1/C(=C/C=C/c2n(C)c3cc([N+](=O)[O-])c([N+](=O)[O-])cc3[n+]2C)C(C)(C)c2ccccc21	-52*	?	-44%	nt	nt
CC(=O)c1cccc(-c2ccc3c(c2)C(C)(Cc2ccccc2F)C(=O)N3)c1 (stereo not drawn)	82	-24%	-32%	?	?
O=C(NC1CCCCC1)c1ccc([N+](=O)[O-])o1	nt	?	-18%	9%	i

From PubChem BioAssay
